Potency data for 40 molecules are collected here from PubChem BioAssay (NCATS).

Results filed as inconclusive are left out. A call without a number means that no potency is given here. Activity calls are given as the source filed them. Calls follow the shape of the dose curve; as a rule, active = well fitted curve in the direction sought with a large enough effect; inconclusive = small, poorly fitted or top-dose-only effect, or another doubt; inactive = no such curve, though single readings can be large; an effect the other way counts as inactive or inconclusive.
Potency is read from the fitted curve at half-maximal effect.

The first assay can be described thus: qHTS for Inhibitors of Plasmodium falciparum (7G8) proliferation (AID 504316). Also: nearly all actives have a fitted effect of over 65% in size. Particulars: P. falciparum 7G8 in erythrocytes, SYBR Green DNA, 72 h; series mostly up to 6.7 µM. The gist of the method:
(§1)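 Erythrocytes infected with P. falciparum line (0.3% parasitemia, 2.5% hematocrit final) incubated with compounds 72 h at 37 °C, 5% CO2; SYBR Green lysis buffer added, fluorescence read next day. Normalized to 0.29 uM artemisinin and DMSO.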
(In qHTS, concentration-response curves come from the screen itself.)
Consider `C[C@@H]1CC[C@H]2C(=O)N(Cc3cccc([N+](=O)[O-])c3)C[C@H](O)CN2[C@@H]1c1ccc(Br)cc1`, for which the Potency entry is “inactive”.
Take `CC(=O)OC[C@H]1O[C@H](C#Cc2ccc(C(C)(C)C)cc2)C=C[C@H]1OC(C)=O`: the Potency was 1.69 µM (active).
For `CCCCc1nc2c(c3c1C[C@H](C)OC3)CN(C(=O)Nc1cccc(C#N)c1)CC2`, the Potency result is “inactive”.
On to `CCN1C(=O)[C@@H]2[C@H]3[C@H](O)[C@H](O)CC(=NO[C@@H](C)c4cc(-c5c(C)cc(C)cc5C)no4)[C@@H]3CC[C@H]2C1=O`, for which the Potency entry was “inactive”.
On to `CCN1C(=O)N[C@@H](c2cccc(C(F)(F)F)c2)C(C(=O)OC)=C1C`, for which the Potency result was “inactive”.
As for `COC(=O)C1=C(C(=O)OC)[C@@H]2N(C)c3ccc(OC)cc3[C@@]23C[C@@H](C(=O)OC)N(S(=O)(=O)c2ccc(Br)cc2)C3=N1`, the Potency is 1.51 µM (active).
Still for that read-out and setting: the result for `COCOc1c2c(c(OCOC)c3c(OCOC)cccc13)C(=NNS(C)(=O)=O)C1=C2CCCC1` reads 1.69 µM (active); that for `COC(=O)C1=C(C(=O)OC)[C@@H]2Nc3ccccc3[C@@]23C[C@@H](C(=O)OC)N(C(=O)c2cccs2)C3=N1`, “inactive”; that for `COC(=O)C1=C(C)N(CCc2cc(OC)c(OC)c(OC)c2)C(=O)N[C@H]1c1ccccc1`, “inactive”.
As for `COC(=O)[C@@H]1CC[C@H](C)[C@@H](c2ccc(C)cc2)N1C(=O)c1ccc(C=NO[C@@H](C)c2cc(-c3c(C)cc(C)cc3C)no2)cc1`, the Potency is 1.69 µM (active).
For `C=CCN1C=C2C(=O)C(C)(OC(=O)c3cccs3)C(=O)C=C2C=C1CCCC(=O)OC` (stereo not given), the Potency entry is “inactive”.
For `CCCNC(=O)N1C2=NC(C(=O)OC)=C(C(=O)OC)[C@@H]3N(C)c4ccccc4[C@]23C[C@H]1C(=O)OC`, the Potency result was “inactive”.
On the same count and under the same terms, the result for `COC(=O)N1C2CC(=O)O[C@@H]3c4cc5c(cc4[C@]1(C)[C@@]3(Br)c1ccccc12)OCO5` reads 1.69 µM (active); that for `C=C(C)C(=O)c1ccc2c(c1)OCO2`, “inactive”; that for `COC(=O)C1=C(C(=O)OC)[C@@H]2N(Cc3ccccc3)c3ccccc3[C@@]23C[C@@H](C(=O)OC)N(S(=O)(=O)c2ccc(Br)cc2)C3=N1`, 1.51 µM (active).

The nature of a further assay: qHTS for Inhibitors of Plasmodium falciparum (HB3) proliferation (AID 504318). Also: nearly all actives have a fitted effect of over 60% in size. To be noted: P. falciparum HB3 in erythrocytes, SYBR Green DNA, 72 h; series mostly up to 7.21 µM. Summed up: as §1
Turning to `CCCCc1nc2c(c3c1C[C@H](C)OC3)CN(C(=O)Nc1cccc(C#N)c1)CC2`, the Potency result is “inactive”.
Regarding `COC(=O)CCC(=O)OC1(C)C(=O)C=C2C=C(C3CC3)N(c3ccccc3)C=C2C1=O` (stereo not given), the Potency result was “inactive”.
With `COC(=O)CCC(=O)OC1(C)C(=O)C2=CN(CCCCO)C(c3ccc(OC)cc3)=CC2=C(Br)C1=O` (stereo not given), the Potency entry is “inactive”.
Take `CCN1C(=O)N[C@@H](c2cccc(C(F)(F)F)c2)C(C(=O)OC)=C1C`: the Potency result is “inactive”.
For `COc1ccc([C@]23Cc4cc(OC)c(OC)cc4[C@H](O2)c2c(c4ccccc4oc2=O)O3)cc1`, the Potency result is “inactive”.
On the same count and under the same terms, the result for `CCN(CC)CCCN1C=C2C(=O)C(C)(OC(=O)CCC(=O)OC)C(=O)C(Br)=C2C=C1c1ccc(OC)cc1` (stereo not given) reads “inactive”.
Consider `C=CCN1c2ccccc2[C@]23C[C@@H](C(=O)OC)N(S(=O)(=O)c4c(C)noc4C)C2=NC(C(=O)OC)=C(C(=O)OC)[C@H]13`, for which the Potency result was “inactive”.
For `CC#CCN1c2ccccc2[C@]23C[C@@H](C(=O)OC)N(C(=O)OCC)C2=NC(C(=O)OC)=C(C(=O)OC)[C@H]13`, the Potency result was “inactive”.
Consider `COC(=O)C1(C(=O)OC)CC(CO)C(=O)[C@@H]1c1ccccc1` (stereo not given in full), for which the Potency result is “inactive”.
For `COC(=O)C1=C(C(=O)OC)[C@@H]2N(C)c3ccc(OC)cc3[C@@]23C[C@@H](C(=O)OC)N(S(=O)(=O)c2c(C)noc2C)C3=N1`, the Potency entry was “inactive”.
Turning to `CC1COc2ccccc2C1=O` (stereo not given), the Potency is 1.9 µM (active).
With `C=CCNC(=O)N1C2=NC(C(=O)OC)=C(C(=O)OC)[C@@H]3N(Cc4ccccc4)c4ccccc4[C@]23C[C@H]1C(=O)OC`, the Potency is 3.16 µM (active).
Consider `CC#CCN1c2ccccc2[C@]23C[C@@H](C(=O)OC)N(C(=O)c4ccc(Br)cc4)C2=NC(C(=O)OC)=C(C(=O)OC)[C@H]13`, for which the Potency result was “inactive”.
For `COC(=O)C1=C(C(=O)OC)[C@@H]2N(Cc3ccccc3)c3ccccc3[C@@]23C[C@@H](C(=O)OC)N(S(=O)(=O)c2ccc(C(F)(F)F)cc2)C3=N1`, the Potency is 0.478 µM (active).
Consider `COC(=O)C1=C(C(=O)OC)[C@@H]2N(Cc3ccccc3)c3ccccc3[C@@]23C[C@@H](C(=O)OC)N(S(=O)(=O)c2ccc4c(c2)OCCN4C)C3=N1`, for which the Potency was 1.2 µM (active).
Still for that read-out and setting: the result for `COC(=O)C1=C(C(=O)OC)[C@@H]2N(Cc3ccccc3)c3ccccc3[C@@]23C[C@@H](C(=O)OC)N(S(=O)(=O)c2ccc(Br)cc2)C3=N1` reads 1.69 µM (active).

The nature of a further assay: qHTS for Inhibitors of Plasmodium falciparum (CP250) proliferation (AID 504320). To be noted: P. falciparum CP250 in erythrocytes, SYBR Green DNA, 72 h; series mostly up to 6.7 µM. The gist of the method: as §1
In the case of `COC(=O)CCCC1=CC2=C(c3ccccc3)C(=O)C(C)(OC(=O)C3CCCC3)C(=O)C2=CN1CCc1c[nH]c2ccccc12` (stereo not given), the Potency entry was “inactive”.
Same read-out and setting: the entry for `C[C@@H]1CC[C@H]2C(=O)N(Cc3cccc([N+](=O)[O-])c3)C[C@H](O)CN2[C@@H]1c1ccc(Br)cc1` is “inactive”; for `C[C@H]1Cc2c(COc3ccccc3)nc3c(c2CO1)CN(S(=O)(=O)c1ccc(Cl)c2nonc12)CC3` it is “inactive”; for `C#CCCCON=C1C[C@@H](O)[C@@H](O)[C@@H]2[C@H]3C(=O)N([C@@H](C)c4ccccc4)C(=O)[C@@H]3CC[C@H]12` it is “inactive”.
With `CCN1C(=O)[C@@H]2[C@H]3[C@H](O)[C@H](O)CC(=NO[C@@H](C)c4cc(-c5c(C)cc(C)cc5C)no4)[C@@H]3CC[C@H]2C1=O`, the Potency entry is “inactive”.
Still for that read-out and setting: the result for `COC(=O)CCC(=O)OC1(C)C(=O)C2=CN(CCCCO)C(c3ccc(OC)cc3)=CC2=C(Br)C1=O` (stereo not given) reads “inactive”.
Turning to `CCN1C(=O)N[C@@H](c2cccc(C(F)(F)F)c2)C(C(=O)OC)=C1C`, the Potency result is “inactive”.
For the molecule `COc1ccc([C@]23Cc4cc(OC)c(OC)cc4[C@H](O2)c2c(c4ccccc4oc2=O)O3)cc1`, the Potency entry is “inactive”.
`CCN(CC)CCCN1C=C2C(=O)C(C)(OC(=O)CCC(=O)OC)C(=O)C(Br)=C2C=C1c1ccc(OC)cc1` (stereo not given): the Potency entry was “inactive”.
In the case of `C=CCN1c2ccccc2[C@]23C[C@@H](C(=O)OC)N(S(=O)(=O)c4c(C)noc4C)C2=NC(C(=O)OC)=C(C(=O)OC)[C@H]13`, the Potency entry is “inactive”.
Take `CCCCS(=O)(=O)N1C2=NC(C(=O)OC)=C(C(=O)OC)[C@@H]3Nc4ccccc4[C@]23C[C@H]1C(=O)OC`: the Potency result is “inactive”.
Same read-out and setting: the result for `C[C@@H]1CC[C@H]2C(=O)N(Cc3ccccc3)C[C@H](O)CN2[C@H]1c1ccc(Br)cc1` reads “inactive”; that for `CC#CCN1c2ccccc2[C@]23C[C@@H](C(=O)OC)N(C(=O)OCC)C2=NC(C(=O)OC)=C(C(=O)OC)[C@H]13`, “inactive”; that for `COC(=O)C1(C(=O)OC)CC(CO)C(=O)[C@@H]1c1ccccc1` (stereo not given in full), “inactive”.
For `COC(=O)CCC(=O)OC1(C)C(=O)C2=CN(CCc3c[nH]c4ccccc34)C(c3ccc(OC)cc3)=CC2=C(Br)C1=O` (stereo not given), the Potency result was “inactive”.
Same read-out and setting: the result for `COC(=O)CCCC1=CC2=CC(=O)C(C)(OC(=O)CCc3ccccc3)C(=O)C2=CO1` (stereo not given) reads “inactive”.
As for `COCOc1c2c(c(OCOC)c3c(OCOC)cccc13)C(=NNS(C)(=O)=O)C1=C2CCCC1`, the Potency result is “inactive”.
Consider `COC(=O)C1=C(C(=O)OC)[C@@H]2N(C)c3ccc(OC)cc3[C@@]23C[C@@H](C(=O)OC)N(S(=O)(=O)c2c(C)noc2C)C3=N1`, for which the Potency entry was “inactive”.
For `COCC(=O)N1CCc2nc(COc3ccccc3)c3c(c2C1)CO[C@@H](C)C3`, the Potency entry was “inactive”.
On the same count and under the same terms, the entry for `COC(=O)C1=C(C(=O)OC)[C@@H]2Nc3ccccc3[C@@]23C[C@@H](C(=O)OC)N(C(=O)c2cccs2)C3=N1` is “inactive”; for `COC(=O)C1=C(C)N(CCc2cc(OC)c(OC)c(OC)c2)C(=O)N[C@H]1c1ccccc1` it is “inactive”.
Still for that read-out and setting: the entry for `CC#CCN1c2ccccc2[C@]23C[C@@H](C(=O)OC)N(C(=O)c4ccc(Br)cc4)C2=NC(C(=O)OC)=C(C(=O)OC)[C@H]13` is “inactive”; for `COC(=O)[C@@H]1CC[C@H](C)[C@@H](c2ccc(C)cc2)N1C(=O)c1ccc(C=NO[C@@H](C)c2cc(-c3c(C)cc(C)cc3C)no2)cc1` it is 1.69 µM (active); for `C=CCN1C=C2C(=O)C(C)(OC(=O)c3cccs3)C(=O)C=C2C=C1CCCC(=O)OC` (stereo not given) it is “inactive”.
On the same count and under the same terms, the entry for `CCCNC(=O)N1C2=NC(C(=O)OC)=C(C(=O)OC)[C@@H]3N(C)c4ccccc4[C@]23C[C@H]1C(=O)OC` is “inactive”; for `COC(=O)N1C2CC(=O)O[C@@H]3c4cc5c(cc4[C@]1(C)[C@@]3(Br)c1ccccc12)OCO5` it is 1.2 µM (active); for `COC(=O)CCCC1=CC2=CC(=O)C(C)(OC(=O)c3cccs3)C(=O)C2=CN1Cc1ccccc1` (stereo not given) it is “inactive”.
`COC(=O)C1=C(C(=O)OC)[C@@H]2N(Cc3ccccc3)c3ccccc3[C@@]23C[C@@H](C(=O)OC)N(S(=O)(=O)c2ccc(C(F)(F)F)cc2)C3=N1`: the Potency is 0.536 µM (active).
The same measure, in the same setting: the result for `CC(CCN1CCCCc2nc(C)c(C)cc21)=NO[C@@H](C)c1cn([C@H](CO)Cc2ccccc2)nn1` reads “inactive”; that for `C=CCN1c2ccccc2[C@]23C[C@@H](C(=O)OC)N(C(=O)c4cc(C)oc4C)C2=NC(C(=O)OC)=C(C(=O)OC)[C@H]13`, “inactive”; that for `COC(=O)C1=C(C(=O)OC)[C@@H]2N(Cc3ccccc3)c3ccccc3[C@@]23C[C@@H](C(=O)OC)N(S(=O)(=O)c2ccc4c(c2)OCCN4C)C3=N1`, 1.51 µM (active).
Turning to `COC(=O)C1=C(C(=O)OC)[C@@H]2Nc3ccccc3[C@@]23C[C@@H](C(=O)OC)N(C(=O)C2CCC2)C3=N1`, the Potency entry was “inactive”.
As for `C=C(C)C(=O)c1ccc2c(c1)OCO2`, the Potency result is “inactive”.
Take `COC(=O)C1=C(C(=O)OC)[C@@H]2N(Cc3ccccc3)c3ccccc3[C@@]23C[C@@H](C(=O)OC)N(S(=O)(=O)c2ccc(Br)cc2)C3=N1`: the Potency is 1.69 µM (active).
